Results filed as inconclusive are left out. Entries that show only a call come without a potency. Active and inactive are the calls of the source. The call rests on the fitted dose curve; in most records, active means well fitted cell-killing curve with a large enough effect; inconclusive means small, poorly fitted or top-dose-only effect, or effect the other way; inactive means no such curve, though single readings can be large or run the other way.
Columns and labels:
[1] = Quantitative High-Throughput drug screen in 47 multiple myeloma cell lines against the NCATS MIPE library collection: KMS28PE_JCRB cell viability assay (AID 1918983); further: nearly all actives have a fitted effect of over 35% in size
Summary of the method: (§1)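 Readout: median RLU from CellTiter-Glo after 5 min at room temperature. Preceding step was 48 h drug treatment of 500 cells/well at 37 °C, 5% CO2, with DMSO-only and media-only control wells.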

[2] = Quantitative High-Throughput drug screen in 47 multiple myeloma cell lines against the NCATS MIPE library collection: OCIMY5_PLB cell viability assay (AID 1918988); further: nearly all actives have a fitted effect of over 65% in size
Summary of the method: as §1

[3] = Quantitative High-Throughput drug screen in 47 multiple myeloma cell lines against the NCATS MIPE library collection: OPM1_PLB cell viability assay (AID 1918989); further: nearly all actives have a fitted effect of over 40% in size
Summary of the method: as §1

[4] = Quantitative High-Throughput drug screen in 47 multiple myeloma cell lines against the NCATS MIPE library collection: SKMM1_PLB cell viability assay (AID 1919863); details: SKMM1 myeloma viability, CellTiter-Glo ATP, 48 h; viability: hits give low values; further: nearly all actives have a fitted effect of over 35% in size; on viability: series mostly up to about 46 µM
Summary of the method: as §1

[5] = Quantitative High-Throughput drug screen in 47 multiple myeloma cell lines against the NCATS MIPE library collection: U266_ATCC cell viability assay (AID 1919864); further: nearly all actives have a fitted effect of over 35% in size
Summary of the method: as §1

[6] = Quantitative High-Throughput drug screen in 47 multiple myeloma cell lines against the NCATS MIPE library collection: XG6_PLB cell viability assay (AID 1919865); further: nearly all actives have a fitted effect of over 40% in size
Summary of the method: as §1

[7] = Quantitative High-Throughput drug screen in 47 multiple myeloma cell lines against the NCATS MIPE library collection: XG1_PLB cell viability assay (AID 1919866); further: nearly all actives have a fitted effect of over 35% in size
Summary of the method: as §1

[8] = Quantitative High-Throughput drug screen in 47 multiple myeloma cell lines against the NCATS MIPE library collection: KMS34_JCRB cell viability assay (AID 1918985); further: nearly all actives have a fitted effect of over 40% in size
Summary of the method: as §1

[9] = Quantitative High-Throughput drug screen in 47 multiple myeloma cell lines against the NCATS MIPE library collection: OCIMY7_PLB cell viability assay (AID 1918987); further: nearly all actives have a fitted effect of over 65% in size
Summary of the method: as §1
Potency means the concentration at half of the fitted maximal effect.

SMILES	Potency [1]	Potency [2]	Potency [3]	viability [4]	Potency [5]	Potency [6]	Potency [7]	Potency [8]	Potency [4]	Potency [9]
NC(=O)c1cccnc1	inactive	inactive	inactive	105% (inactive)	inactive	16.6 µM (active)	inactive			
CCCc1cc(C(N)=S)ccn1	inactive	inactive	inactive			inactive	inactive	inactive		
O=S(=O)(O)CCS	inactive		inactive	136% (inactive)		inactive	inactive	inactive		
CC(N)C12CC3CC(CC(C3)C1)C2 (stereo unspecified)	inactive			118% (inactive)		inactive	inactive	inactive		
NC(=O)c1ccc2[nH]ccc2c1	inactive				inactive	inactive		inactive		
CCCOc1ccc(C(=O)OCCN(CC)CC)cc1N	inactive	inactive	inactive	118% (inactive)		inactive	inactive	inactive		
CC(C)(Sc1cc(C(C)(C)C)c(O)c(C(C)(C)C)c1)Sc1cc(C(C)(C)C)c(O)c(C(C)(C)C)c1	inactive	inactive		149% (inactive)	3.32 µM (active)			inactive		
CC(=O)[C@H]1CC[C@H]2[C@@H]3CCC4=CC(=O)CC[C@]4(C)[C@H]3CC[C@]12C	inactive		8.33 µM (active)					inactive		
Cc1cccc(N(C)C(=S)Oc2ccc3ccccc3c2)c1	inactive		inactive	112% (inactive)	20.9 µM (active)	inactive		inactive		
O=C(NCC1CN(c2ccc(N3CCOCC3=O)cc2)C(=O)O1)c1ccc(Cl)s1 (stereo unspecified)	inactive		inactive	135% (inactive)	inactive	inactive	inactive	inactive		
CNNCc1ccc(C(=O)NC(C)C)cc1	13.2 µM (active)	16.6 µM (active)	inactive		inactive	inactive	inactive		9.35 µM (active)	
CCn1cc(C(=O)O)c(=O)c2cc(F)c(N3CCNCC3)cc21	2.96 µM (active)	inactive	inactive			inactive	inactive			
COc1cc2c(Nc3ccc(Br)cc3F)ncnc2cc1OCC1CCN(C)CC1	16.6 µM (active)	18.7 µM (active)	6.62 µM (active)		20.9 µM (active)	7.43 µM (active)	7.43 µM (active)			
COc1cccc(N(C)C(=S)Oc2ccc3c(c2)CCCC3)n1	inactive		inactive	139% (inactive)	inactive			inactive		
O=C(N[C@H](CO)[C@H](O)c1ccc([N+](=O)[O-])cc1)C(Cl)Cl	inactive		inactive	115% (inactive)		inactive	inactive	inactive		
O=C(O)C1CCCN(CCC=C(c2ccccc2)c2ccccc2)C1 (stereo unspecified)	inactive	inactive	inactive	122% (inactive)		inactive	inactive	inactive		

SMILES	Potency [1]	Potency [2]	Potency [3]	viability [4]	Potency [5]	Potency [6]	Potency [7]	Potency [8]	Potency [4]	Potency [9]
COC(c1ccccc1)(c1ccccc1)[C@H](Oc1nc(C)cc(C)n1)C(=O)O	inactive		inactive		inactive	inactive	inactive	inactive		
CC(=O)[C@H]1CC[C@H]2[C@@H]3CC=C4C[C@@H](O)CC[C@]4(C)[C@H]3CC[C@]12C	inactive		inactive	123% (inactive)		inactive	inactive	inactive		
COc1ncnc(NS(=O)(=O)c2ccc(N)cc2)c1OC	inactive		inactive	128% (inactive)	inactive	inactive	inactive	inactive		
Cc1onc(-c2ccccc2Cl)c1C(=O)N[C@@H]1C(=O)N2[C@@H]1SC(C)(C)[C@@H]2C(=O)O	inactive	inactive	inactive			inactive	inactive	inactive		
CNCC[C@H](Oc1cccc2ccccc12)c1cccs1	18.7 µM (active)	2.35 µM (active)	8.33 µM (active)		2.35 µM (active)	0.59 µM (active)	0.833 µM (active)			0.59 µM (active)
C[C@]12C=CC(=O)C=C1CC[C@@H]1[C@@H]2C(=O)C[C@@]2(C)[C@H]1CC[C@]2(O)C(=O)CO	inactive	inactive		141% (inactive)	inactive	inactive		inactive		
COc1ccc(-c2ccc3cc(C(=O)O)ccc3c2)cc1C12CC3CC(CC(C3)C1)C2	inactive	inactive		119% (inactive)	5.26 µM (active)		inactive	inactive		
CO[C@@H]1[C@@H](OC(N)=O)[C@@H](O)[C@H](Oc2ccc3c(O)c(NC(=O)c4ccc(O)c(CC=C(C)C)c4)c(=O)oc3c2C)OC1(C)C	4.69 µM (active)	8.33 µM (active)	5.26 µM (active)			6.62 µM (active)	5.9 µM (active)	1.48 µM (active)		
O=C(O)c1cn(C2CC2)c2cc(N3CCNCC3)c(F)cc2c1=O	inactive		inactive	166% (inactive)	inactive	inactive	inactive	inactive		
OC(Cn1cncn1)(Cn1cncn1)c1ccc(F)cc1F	inactive	inactive	inactive		inactive	inactive	inactive			
Cc1cccc(Nc2ccncc2S(=O)(=O)NC(=O)NC(C)C)c1	inactive	0.0013 µM (active)	inactive		inactive	inactive		inactive		
CCN(CC)CC#CCOC(=O)C(O)(c1ccccc1)C1CCCCC1 (stereo unspecified)	inactive					inactive	inactive	inactive		
COc1cc2ncnc(Nc3cccc(Cl)c3)c2cc1OC	26.4 µM (active)	0.264 µM (active)	20.9 µM (active)		0.132 µM (active)					
CC1CC2C3CCC4=CC(=O)C=C[C@]4(C)[C@@]3(F)[C@@H](O)C[C@]2(C)[C@@]1(O)C(=O)CO (stereo partly specified)	0.0935 µM (active)	2.64 µM (active)	2.35 µM (active)			inactive	inactive			
CCOc1cc(N)c(Cl)cc1C(=O)NCC1CN(Cc2ccc(F)cc2)CCO1 (stereo unspecified)	inactive	inactive		114% (inactive)	inactive	inactive	inactive	inactive		
CCN(C)C(=O)Oc1cccc([C@H](C)N(C)C)c1	inactive	inactive	inactive				inactive	inactive		
